Shiga toxin inh = inhibitors of Shiga toxin in Vero cells; Vero cells, Shiga toxin protein synthesis inhibition reporter; inhibition, % at 38.7 µM; hit rate 9.2% among 290,000; in the data active = inhibition mostly above about 28%, no sharp cut-off; inactive = mostly below about 43%; note: 0% is about no effect
NS1 function inh = blocks influenza NS1 protein function; Potency, µM (series often up to 46.1 µM), without a hit: at the top dose activity, positive = more growth; hit rate 0.4% among 270,000; AID 2326; note: potency is the fitted concentration of half-maximal effect; actives are rising curves; nearly all actives have a fitted effect of over 50% in size
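OD600 was taken as the measure of yeast growth restored by compound in an NS1-expressing S. cerevisiae strain. Cells had been washed out of glucose medium and diluted 1:100 into galactose -URA medium, pH 6.0.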
SARS PLP yeast = inhibitors of SARS-CoV papain-like protease in yeast; AID 485353; hit rate 0.19% among 330,000; S. cerevisiae expressing SARS-CoV PLpro, growth rescue; Potency, µM (highest dose often 32.9 µM), without a hit: at the highest dose activity, positive = growth rescue, usual class: activators; note: potency is the fitted concentration of half-maximal effect; 0% is about no effect; nearly all actives have a fitted effect of over 55% in size
Cycloheximide cs = affects cycloheximide protein synthesis inhibition readout, counter-screen | cell reporter, cycloheximide protein synthesis inhibition counterscreen | max response, % | hit rate 12% among 300,000 | AID 2314; in the data active = max response mostly above about 13%, no sharp cut-off; inactive = mostly below about 14%; note: read at 38.3 µM for the half of the compounds with a filed dose; 0% is about no effect
Starred values were filed as active, the others as inactive; ? = inconclusive; · = no result given; [ ] = another dose, or the depositor's remark. A selection: hits, their analogues and other compounds. The true share with any hit is near 12%. Unless noted, calls come from the whole dose curve.

SMILES	Shiga toxin inh	NS1 function inh	SARS PLP yeast	Cycloheximide cs
CCOC(=O)c1ccccc1NC(=O)[C@@H]1CCCN1C(=O)OC(C)(C)C	2	2%	1%	1
COc1ccc2ccccc2c1/C=N/Nc1ccc(Cl)c(C(=O)O)c1	56*	13%	9%	15
CC1CCCCC1NC(=S)Nc1ccc(SC(F)F)cc1 (stereo not drawn)	75*	-140%	-28%	35*
O=C(COc1ccc(Br)cc1F)NC1CC1	·	·	7%	·
Cc1ccc(CN2CCN(Cc3cccn3-c3ccccn3)CC2CCO)o1 (stereo not drawn)	-5	-3%	2%	-3
Cc1ccc(C(=O)Nc2ccc(S(=O)(=O)NCc3ccco3)cc2)cc1	36*	-4%	-1%	38*
CCCOC(=O)c1ccc(NC(=O)c2ccccc2OC)cc1	86*	·	-19%	26*
COc1cccc(NC(=O)Nc2ccc3nc(C)c(C)nc3c2)c1	10	0%	3%	10
CCc1cccc(NC(=O)c2ccc(Cn3nc(C)cc3C)o2)c1	2	-5%	-17%	-3
COc1ccc2c(Cl)c(C(=O)NCC3CCCO3)sc2c1Cl (stereo not drawn)	23	-11%	11%	20*
CN(CC(=O)Nc1ccccc1C(=O)Nc1ccccc1)C1CCCCC1	·	·	-1%	·
COc1cc(/C=C/C(=O)NC(=O)c2ccccc2O)ccc1OC(C)=O	70*	10%	-22%	33*
COc1ccccc1-c1c(C)oc2cc(OCC(=O)OCc3ccccc3)ccc2c1=O	-16	-17%	-26%	1
COc1cccc(OC)c1OCCCOc1cccc2cccnc12	127*	-34%	-2%	21*
O=[N+]([O-])c1cnc2nc(-c3ccncc3)nn2c1O	-23	·	-8%	-3
O=C(/C=C\c1ccc2c(c1)OCO2)Nc1c2c(nn1-c1ccc(Cl)cc1)CSC2	-20	12%	-21%	-4
Cc1cc(C(=O)OCC(=O)N2CCc3ccccc32)c(C)o1	37	1%	-3%	25*
COc1cc(C)ccc1OCCCOc1c(Cl)cccc1Cl	60	-22%	4%	18*
Cc1sc2ncnc(SCC(=O)Nc3ccc(S(=O)(=O)N4CCOCC4)cc3)c2c1C	·	·	1%	·
C/C(=N/NS(=O)(=O)c1ccc(C)cc1)c1c(O)c2ccccc2oc1=O	-1	-68%	0%	0
CC(=O)Nc1ccc(S(=O)(=O)NC2=C(N3CCN(C)CC3)C(=O)c3ccccc3C2=O)cc1	4	7%	-1%	-2
COc1ccc(Cl)cc1NC(=O)NNC(=O)c1ccccn1	-1	-21%	-2%	24*
CC1CCCCN1C(=O)CNCC1CCCO1 (stereo not drawn)	2	4%	1%	-2
COc1ccc(C(NC(=O)/C=C/c2ccco2)c2ccc(OC)cc2)cc1	1	16%	2%	7
CC(=O)Nc1ccc(/C=C/c2ccc3c([N+](=O)[O-])cccc3n2)cc1	70*	·	-3%	33*
SMILES	Shiga toxin inh	NS1 function inh	SARS PLP yeast	Cycloheximide cs
Cc1cc(O)c(CN(C)C)c2c1C(=O)/C(=C/c1ccco1)O2	-9	8%	0%	-2
Cc1occc1C(=O)NCc1nc(-c2ccc(Cl)cc2)no1	0	-2%	-1%	5
COc1ccc(S(=O)(=O)N2CCN=C2SCc2cccc(C)c2)cc1	18	11%	-10%	0
O=C(/C=C/c1ccc(OC(F)F)cc1)Nc1cccc(S(=O)(=O)N2CCOCC2)c1	41*	-4%	1%	25*
COC(=O)N/N=C/c1ccc(-c2ccc(C)c(Cl)c2)o1	38	-10%	-59%	16*
CN1CCN(c2ccc(NC(=O)c3ccc(C(F)(F)F)cc3)cn2)CC1	-4	·	1%	13
O=C(OCC#CCSc1nc2ccccc2o1)c1cc2ccccc2o1	32	4%	12%	15*
Cc1cc(C(=O)CSc2nc3ccccc3n2CCC#N)c(C)n1Cc1cccs1	55*	14%	-1%	46*
Cc1cccc2[nH]c(SCC(=O)O)nc12	-10	·	-1%	-5
NC(=O)C1CCN(C(=O)COCc2cc(-c3ccc4c(c3)OCO4)on2)CC1	10	19%	10%	17
Cn1ccsc1=NC(=O)c1ccc(S(C)(=O)=O)c([N+](=O)[O-])c1	36*	-1%	-4%	43*
COc1cc(O)c2c(c1)OC(C)(C)CC2=O	12	5%	8%	-1
Cc1cc(Cl)ccc1NC(=S)NCc1ccco1	-8	-6%	20%	1
Cc1csc(NC(=O)CSc2nncs2)n1	·	·	-2%	·
Cc1ccc(NC(=O)Cn2cc(C(F)(F)F)cc(Cl)c2=O)cc1Cl	23	6%	0%	-2
CC(C)C[C@H](NC(=O)CNC(=O)[C@@H]1CCCN1C(=O)[C@H](CCCNC(=N)N)NC(=O)[C@H](CC(=O)O)NC(=O)[C@@H](NC(=O)[C@H](CC(N)=O)NC(=O)[C@@H](NC(=O)[C@H](CC(=O)O)NC(=O)CNC(=O)[C@@H](NC(=O)[C@@H](NC(=O)[C@H](C)NC(=O)[C@@H](N)CCC(N)=O)[C@@H](C)O)C(C)C)C(C)C)[C@@H](C)O)C(=O)N[C@@H](CC(C)C)C(=O)N[C@@H](CC(=O)O)C(=O)N[C@@H](CC(C)C)C(=O)N[C@@H](CCCCN)C(=O)O	8	·	·	-3
COc1ccc(C2(c3ccc(OC)cc3)NC(=O)N(CC(=O)N(C)c3ccccc3)C2=O)cc1	72*	10%	·	51*
CCOC(=O)Cc1csc(N/N=C/c2ccc(C(F)(F)F)cc2)n1	25	12%	8%	22*
COCCNC(=S)NC(=O)c1ccc(C(C)(C)C)cc1	96*	·	0%	59*
CC(=O)Nc1ccc(-c2csc(NC(=O)CCCc3cccs3)n2)cc1	28	16%	-8%	9
O=C(CCC(=O)N(CC(=O)NC1CCCC1)C1CCCCC1)Nc1ccccn1	27	-1%	-2%	11
Cc1nnc(NC(=O)C2CCCN2S(=O)(=O)c2ccc(Cl)cc2)s1 (stereo not drawn)	-5	4%	3%	-1
Cc1cnc(-c2nnc(N(C)C(=O)c3ccccn3)s2)cn1	15	1%	-1%	-2
CCOC(=O)c1ccc(NC(=O)C(CC)CC)cc1	71*	-13%	0%	30*
Cc1cccc(OCCn2c(NC(=O)c3ccco3)nc3ccccc32)c1	89*	-22%[9.22 µM]	-3%	26*
SMILES	Shiga toxin inh	NS1 function inh	SARS PLP yeast	Cycloheximide cs
CC(=O)c1cccc(NC(=O)CSCc2ccc(Br)cc2)c1	-4	-5%	17%	-1
NNc1nc2ccc(Cl)cc2s1	83*	-2%	-34%	42*
CCOC(=O)c1ccc(NCc2nc3ccccc3n2C)cc1	43	-115%	-6%	32*
CCOc1ccc2nc(NC(=O)c3ccco3)sc2c1	38	-29%	-15%	39*
O=C(Cn1ccc(NC(=O)OCc2ccccc2)nc1=O)NCc1nc2ccccc2[nH]1	·	·	1%	·
[O-]c1c[n+](-c2ccc(-[n+]3cc([O-])on3)cc2)no1	40	1%	1%	21*
Nc1nc(-c2ccc3c(c2)OCCO3)cs1	79*	-32%	-9%	50*
CCC(=O)NC(=S)Nc1cccc(NC(=O)c2ccccc2)c1	-9	4%	-2%	-1
CSc1cccc(NC(=O)c2ccccc2N(C)S(C)(=O)=O)c1	-11	3%	4%	-5
C[C@H](CO)N1C[C@H](C)[C@@H](CN(C)Cc2ccc(C(=O)Nc3ccccc3N)cc2)Oc2c(NC(=O)C3CCCCC3)cccc2C1=O	·	·	16%	·
NC(=O)NC(CC(=O)NNC(=O)c1cccs1)c1ccc(Cl)cc1 (stereo not drawn)	·	·	-5%	·
CC(C)CC(=O)Nc1cccc(-c2nc3ccccc3[nH]2)c1	16	10%	0%	14*
COc1ccc(/C=C/c2nc(-c3ccccc3O)n[nH]2)cc1OC	23*	-28%	-29%	20*
O=C(COc1ccc(Cl)cc1Cl)N1CCCC1	-3	0%	-3%	1

Source: PubChem
